Assay results reported in PubChem BioAssay (Tox21).
Inconclusive results are not listed. Calls of active or inactive are those of the source. Unless noted, calls come from the whole dose curve.

Tests used:
[1] = Nuclear factor erythroid 2-related factor 2/antioxidant responsive element (Nrf2/ARE) small molecule agonists: qHTS cell viability counter screen in human keratinocytes (AID 1919968; active = well fitted curve in the direction sought with a large enough effect in the repeat runs; an effect the other way counts as inactive or inconclusive; note: nearly all actives have a fitted effect of over 55% in size; note: potency is the fitted concentration of half-maximal effect)
Outline: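 Cytotoxicity was multiplexed with the Nrf2/ARE luciferase assay in the same wells. Stably transfected HaCaT keratinocytes were treated with test compounds for 23 h at 37 C. Cell viability was then measured by CellTiter-Fluor fluorescence.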

[2] = Nuclear factor erythroid 2-related factor 2/antioxidant responsive element (Nrf2/ARE) small molecule agonists: luciferase reporter gene qHTS assay in human keratinocytes (AID 1919969); note: nearly all actives have a fitted effect of over 35% in size; note: potency is the fitted concentration of half-maximal effect
[3] = target: Gonadotropin-releasing hormone receptor (Homo sapiens) (UniProt P30968); experiment: Human gonadotropin-releasing hormone receptor (GnRHR) small molecule agonists, calcium flux assay in GnRHR-HEK293 cells (AID 1920063); note: nearly all actives have a fitted effect of over 35% in size; note: potency is the fitted concentration of half-maximal effect
Outline: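 Agonist activity was measured as intracellular calcium flux in HEK293 cells engineered to stably express human GnRHR. After dye loading for 1 hour at 37 C, compounds in DMSO were added and fluorescence was followed for 3 minutes.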

[4] = target: KiSS-1 receptor (Homo sapiens) (UniProt Q969F8); experiment: Human kisspeptin (KISS1R) small molecule agonists, calcium flux assay in KISS1R-HEK293 cells (AID 1920064; active = well fitted curve in the direction sought with a large enough effect in the repeat runs; an effect the other way counts as inactive or inconclusive)
Outline: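 Agonist activity is monitored as intracellular calcium rise in engineered HEK293 cells carrying human KISS1R. Cells are dye-loaded for 1 h at 37 C before compound addition, and fluorescence is recorded for 3 min.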

[5] = G protein-coupled receptor (GPCR) small molecule agonists, calcium flux assay: HEK293 wild type cell line counter screen (AID 1920065)
Outline: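 Seed cells, incubate 18 h (37 C, 5% CO2); add calcium dye, 1 h at 37 C; pin-transfer compounds, ATP control or DMSO; read fluorescence 480/540 nm each second for 3 min.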

[6] = p53 small molecule agonists, cell-based qHTS assay with human liver microsomes: qHTS cell viability counter screen (AID 1963579); note: nearly all actives have a fitted effect of over 45% in size; note: potency is the fitted concentration of half-maximal effect
Outline: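 Tox21 library compounds, delivered from DMSO stocks, were tested on p53RE-bla cells together with 0.5 mg/mL human liver microsomes and 0.5 mg/mL NADPH (final) over 16 h at 37 C; CellTiter-Glo luminescence served as the cytotoxicity measure.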

[7] = p53 small molecule agonists, cell-based qHTS assay with rat liver microsomes: qHTS cell viability counter screen (AID 1963580); note: nearly all actives have a fitted effect of over 45% in size; note: potency is the fitted concentration of half-maximal effect
Outline: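 After the beta-lactamase ratio was read, CellTiter-Glo was added to the same wells and luminescence measured at 30 min; cells had been treated 16 h at 37 C with compounds, rat liver microsomes and NADPH (0.5 mg/mL final each).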

[8] = p53 small molecule agonists, cell-based qHTS assay: qHTS cell viability counter screen (AID 1963581); note: nearly all actives have a fitted effect of over 45% in size
Outline: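 Viability was counter-screened in parallel with the p53 agonist reporter by measuring intracellular ATP luminescence in the same HCT-116 p53RE-bla wells after 16 h compound treatment at 37 C.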

[9] = target: 5-hydroxytryptamine receptor 2A (Homo sapiens) (UniProt P28223); experiment: 5-hydroxytryptamine receptor 2A (HTR2A) small molecule antagonists, cell-based qHTS assay (AID 1963586); note: nearly all actives have a fitted effect of over 45% in size
Outline: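 CHO cells stably expressing human HTR2A were plated for 18 h at 37 C, then loaded with calcium dye for 1 h. Compounds were preincubated 5 min at room temperature before DOI (4 nM solution) was added. Kinetic fluorescence was read for 3 min.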

[10] = target: 5-hydroxytryptamine receptor 2A (Homo sapiens) (UniProt P28223); experiment: 5-hydroxytryptamine receptor 2A (HTR2A) small molecule agonists, cell-based qHTS assay (AID 1963587); note: nearly all actives have a fitted effect of over 30% in size
Outline: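 CHO cells stably expressing human HTR2A, plated 18 h, loaded with calcium dye 1 h at 37 C. Agonist mode: compounds added and intracellular calcium fluorescence recorded kinetically for 2 min at 1 sec intervals.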

[11] = target: Muscarinic acetylcholine receptor M1 (Homo sapiens) (UniProt P11229); experiment: Cholinergic receptor muscarinic 1 (CHRM1) small molecule agonists, cell-based qHTS assay (AID 1963589); note: nearly all actives have a fitted effect of over 35% in size
Outline: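 Cells were plated and incubated 18 h at 37 C/5% CO2, loaded with calcium dye for 1 h at 37 C, then treated with compounds in DMSO. Fluorescence was recorded kinetically at 1 sec intervals.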

[12] = cAMP Responsive Elements (CRE) small molecule agonists, cell-based qHTS assay (AID 1963590)
Outline: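 Cells carrying a CRE-driven beta-lactamase reporter (HEK 293T) are seeded, incubated overnight (18 h), and treated with test compounds for 3 h at 37 C; reporter activity is then detected with a FRET substrate after 2 h at room temperature.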

[13] = cAMP Responsive Elements (CRE) small molecule antagonists, cell-based qHTS assay (AID 1963591; active = well fitted inhibition curve with a large enough effect in the signal ratio in the repeat runs, not every such curve was filed as active; the % refers to the signal ratio)
Outline: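 Cells (CRE-bla HEK 293T, DMEM with 10% dialyzed FBS and 25 mM HEPES) are seeded and incubated 18 h. Compounds are added with NKH477 agonist at 0.25 uM final for 3 h, then FRET substrate for 2 h.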

[14] = target: Beta-2 adrenergic receptor (Homo sapiens) (UniProt P07550); experiment: Adrenergic beta2 receptor (ADRB2) small molecule antagonists, cell-based qHTS assay (AID 1963592); note: series mostly up to about 92 µM; nearly all actives have a fitted effect of over 50% in size
Outline: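 Assay format: CHO-ADRB2 cells, 18-20hr seeding at 37C/5% CO2, then compound plus 1nM isoproterenol agonist mix for 0.5hr RT. Homogeneous time-resolved fluorescence cAMP detection after 1hr, expressed as 665/615 nm ratio.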

[15] = target: Beta-2 adrenergic receptor (Homo sapiens) (UniProt P07550); experiment: Adrenergic beta2 receptor (ADRB2) small molecule agonists, cell-based qHTS assay (AID 1963593);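 note: CHO cells stably overexpressing human ADRB2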
Outline: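 CHO cells stably over-expressing ADRB2 were plated overnight at 37C, then dosed with compounds plus a stimulation mix containing 100uM IBMX and 25uM Ro-20-1724 for 0.5hr at room temperature. cAMP was measured by HTRF competition, 1hr.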

[16] = target: D(2) dopamine receptor (Homo sapiens) (UniProt P14416); experiment: Dopamine D2 receptor (DRD2) small molecule agonists, cell-based qHTS assay (AID 1963594); note: nearly all actives have a fitted effect of over 35% in size
Outline: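 HEK293 cells stably expressing human DRD2, pre-treated with PDE inhibitor Ro20-1724 (0.1 mM final) and compound 10 min at room temperature, then stimulated with NKH477 (200nM […]) for 30 min. cAMP read by HTRF (665/620 nm).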

[17] = target: D(2) dopamine receptor (Homo sapiens) (UniProt P14416); experiment: Dopamine D2 receptor (DRD2) small molecule antagonists, cell-based qHTS assay (AID 1963595; active = well fitted inhibition curve with a large enough effect in the signal ratio in the repeat runs, with a control signal flat; the % refers to the signal ratio)
Outline: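 Human DRD2 antagonist qHTS measuring cAMP by HTRF. The cells are exposed to compound for 10 min, then to NKH477 (200 nM) and quinpirole (12 nM) for 30 min at RT, with Ro20-1724 (0.1 mM) present throughout.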

[18] = target: Muscarinic acetylcholine receptor M1 (Homo sapiens) (UniProt P11229); experiment: Cholinergic receptor muscarinic 1 (CHRM1) small molecule antagonists, cell-based qHTS assay (AID 1963588); note: nearly all actives have a fitted effect of over 40% in size
Outline: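 Compounds were tested at 15 concentrations in three independent runs. Dye-loaded CHRM1-CHO cells were exposed 5 min at room temperature before stimulation by acetylcholine added at 50nM. Intracellular calcium was read kinetically on FDSS for 3 min.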

[19] = p53 small molecule agonists, cell-based qHTS assay (AID 1963582; active = well fitted activation curve with a large enough effect in the signal ratio in the repeat runs, not every such curve was filed as active; the % refers to the signal ratio)
Outline: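 Cells carrying a p53-responsive bla reporter are treated with test compounds for 16 h at 37 C; beta-lactamase activity is then detected with LiveBLAzer B/G FRET substrate after 2 h at room temperature.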

Measured: Potency

Chain of Gonadotropin-releasing hormone receptor (Homo sapiens) (P30968 whole entry, looked up): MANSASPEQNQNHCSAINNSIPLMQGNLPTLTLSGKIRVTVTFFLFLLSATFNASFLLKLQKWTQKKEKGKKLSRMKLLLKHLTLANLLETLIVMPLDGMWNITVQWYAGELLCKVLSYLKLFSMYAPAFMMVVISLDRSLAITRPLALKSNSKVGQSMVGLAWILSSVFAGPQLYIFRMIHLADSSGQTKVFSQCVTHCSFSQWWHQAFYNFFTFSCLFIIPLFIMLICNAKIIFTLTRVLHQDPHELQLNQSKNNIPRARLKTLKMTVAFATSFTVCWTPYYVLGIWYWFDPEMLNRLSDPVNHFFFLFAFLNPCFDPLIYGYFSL
Chain of 5-hydroxytryptamine receptor 2A (Homo sapiens) (P28223 whole entry, looked up): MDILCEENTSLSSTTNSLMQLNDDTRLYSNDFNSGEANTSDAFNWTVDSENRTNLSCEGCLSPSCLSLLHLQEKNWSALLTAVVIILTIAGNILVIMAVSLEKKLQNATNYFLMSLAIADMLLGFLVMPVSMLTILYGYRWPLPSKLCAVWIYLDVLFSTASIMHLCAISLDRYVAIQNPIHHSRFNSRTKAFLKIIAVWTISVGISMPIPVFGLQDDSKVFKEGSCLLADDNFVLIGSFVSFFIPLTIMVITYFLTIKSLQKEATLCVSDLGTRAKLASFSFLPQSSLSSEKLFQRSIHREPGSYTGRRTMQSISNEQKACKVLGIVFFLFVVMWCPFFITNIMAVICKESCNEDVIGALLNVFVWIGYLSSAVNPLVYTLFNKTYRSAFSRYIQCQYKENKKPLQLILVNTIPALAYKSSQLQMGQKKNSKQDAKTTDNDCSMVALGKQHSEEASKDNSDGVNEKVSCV
Chain of Beta-2 adrenergic receptor (Homo sapiens) (P07550 whole entry, looked up): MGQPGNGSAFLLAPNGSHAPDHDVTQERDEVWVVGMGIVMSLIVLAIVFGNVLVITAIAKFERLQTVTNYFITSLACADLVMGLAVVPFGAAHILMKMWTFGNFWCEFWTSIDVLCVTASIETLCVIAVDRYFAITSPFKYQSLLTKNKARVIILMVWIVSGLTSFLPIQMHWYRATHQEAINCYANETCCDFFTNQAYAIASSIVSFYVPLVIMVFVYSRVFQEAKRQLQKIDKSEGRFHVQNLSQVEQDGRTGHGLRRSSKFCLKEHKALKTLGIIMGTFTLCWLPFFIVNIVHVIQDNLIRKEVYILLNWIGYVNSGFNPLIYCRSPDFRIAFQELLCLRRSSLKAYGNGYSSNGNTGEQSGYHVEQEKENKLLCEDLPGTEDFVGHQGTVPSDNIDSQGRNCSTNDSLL
Chain of KiSS-1 receptor (Homo sapiens) (Q969F8 whole entry, looked up): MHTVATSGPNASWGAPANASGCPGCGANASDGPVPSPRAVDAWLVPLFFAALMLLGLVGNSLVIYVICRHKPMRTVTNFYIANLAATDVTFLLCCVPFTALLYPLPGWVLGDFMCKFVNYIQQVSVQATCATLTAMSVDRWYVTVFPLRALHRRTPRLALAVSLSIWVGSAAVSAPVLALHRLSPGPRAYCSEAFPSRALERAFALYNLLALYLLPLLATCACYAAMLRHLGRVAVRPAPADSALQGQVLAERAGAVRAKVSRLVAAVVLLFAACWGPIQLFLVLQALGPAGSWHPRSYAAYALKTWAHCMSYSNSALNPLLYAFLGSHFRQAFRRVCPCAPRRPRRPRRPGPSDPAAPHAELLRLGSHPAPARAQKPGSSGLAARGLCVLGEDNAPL
Chain of Muscarinic acetylcholine receptor M1 (Homo sapiens) (P11229 whole entry, looked up): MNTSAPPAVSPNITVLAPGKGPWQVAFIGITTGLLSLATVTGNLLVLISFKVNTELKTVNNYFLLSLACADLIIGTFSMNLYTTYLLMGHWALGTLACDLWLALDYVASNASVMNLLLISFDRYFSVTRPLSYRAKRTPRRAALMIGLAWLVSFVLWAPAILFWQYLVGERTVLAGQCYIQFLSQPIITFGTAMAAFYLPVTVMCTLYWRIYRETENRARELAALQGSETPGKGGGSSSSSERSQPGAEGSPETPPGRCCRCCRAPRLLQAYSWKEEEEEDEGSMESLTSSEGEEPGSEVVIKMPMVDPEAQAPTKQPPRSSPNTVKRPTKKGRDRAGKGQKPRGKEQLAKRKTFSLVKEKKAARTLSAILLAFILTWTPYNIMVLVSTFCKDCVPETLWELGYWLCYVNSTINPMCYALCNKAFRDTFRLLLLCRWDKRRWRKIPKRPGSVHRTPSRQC
Chain of D(2) dopamine receptor (Homo sapiens) (P14416 whole entry, looked up): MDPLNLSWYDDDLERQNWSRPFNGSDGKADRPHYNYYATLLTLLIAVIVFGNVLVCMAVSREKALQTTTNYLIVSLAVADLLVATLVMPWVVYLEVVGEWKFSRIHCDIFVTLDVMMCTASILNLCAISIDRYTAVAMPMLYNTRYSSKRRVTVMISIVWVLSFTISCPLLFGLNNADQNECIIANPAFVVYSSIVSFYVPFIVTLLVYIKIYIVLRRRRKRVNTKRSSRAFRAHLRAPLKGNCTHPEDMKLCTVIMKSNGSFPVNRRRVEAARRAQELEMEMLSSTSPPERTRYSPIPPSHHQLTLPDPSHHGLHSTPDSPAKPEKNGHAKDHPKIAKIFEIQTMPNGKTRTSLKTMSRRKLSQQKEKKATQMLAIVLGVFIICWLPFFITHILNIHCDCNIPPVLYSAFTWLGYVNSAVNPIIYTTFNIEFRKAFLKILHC

CCCCN(CCCC)C(=S)[S-].CCCCN(CCCC)C(=S)[S-].[Ni+2]
active: [1] 8.42 µM | [2] 2.99 µM
not listed: [18] | [19]
inactive: all other assays above

O=C(O)C(Br)(Br)Br
not listed: [11] | [19]
inactive: all other assays above

CCC1(C2=NCCN2)Cc2ccccc2O1 (centres undefined)
not listed: [16] | [19]
inactive: all other assays above

CCSC(=O)N(CC)C1CCCCC1
not listed: [15] | [19]
inactive: all other assays above

Nc1ccc2c(c1)Cc1ccccc1-2
not listed: [12] | [14] | [19]
inactive: all other assays above

CCCSP(=S)(OCC)Oc1ccc(Cl)cc1Cl (centres undefined)
active: [2] 61.1 µM
not listed: [18] | [19]
inactive: all other assays above

CN1C(=S)CN=C(c2ccccc2)c2cc(Cl)ccc21
not listed: [16] | [19]
inactive: all other assays above

CN(C)C1CCCCC1
not listed: [15] | [19]
inactive: all other assays above

CC1(C)COP(Oc2ccccc2)OC1
not listed: [13] | [15] | [19]
inactive: all other assays above

C[N+]1(CCC(C(N)=O)(c2ccccc2)c2ccccc2)CCCCC1
not listed: [15] | [19]
inactive: all other assays above

COC(=O)C1=CCCN(C)C1
active: [3] 1.07 µM
not listed: [11] | [18] | [19]
inactive: all other assays above

O=[N+]([O-])c1cccc2cccc([N+](=O)[O-])c12
not listed: [9] | [12] | [15] | [19]
inactive: all other assays above

O.O.O.O=C([O-])[C@H]([O-])[C@@H]([O-])C(=O)[O-].O=C([O-])[C@H]([O-])[C@@H]([O-])C(=O)[O-].[K+].[K+].[Sb+3].[Sb+3]
active: [2] 61.4 µM | [6] 36.5 µM
not listed: [8] | [19]
inactive: all other assays above

NC(=O)C(Cl)(Cl)Cl
not listed: [9] | [11] | [19]
inactive: all other assays above

ClCc1ccccc1Cl
not listed: [10] | [16] | [19]
inactive: all other assays above

Fc1ccc(C2(Cn3cncn3)OC2c2ccccc2Cl)cc1 (centres undefined)
not listed: [12] | [13] | [15] | [18] | [19]
inactive: all other assays above

CC[N+]1(CCOC(=O)C(O)(c2ccccc2)c2ccccc2)CCCCC1
not listed: [9] | [10] | [11] | [15] | [18] | [19]
inactive: all other assays above

CCOP(=S)(OCC)SCn1nnc2ccccc2c1=O
not listed: [8] | [9] | [12] | [13] | [15]
inactive: all other assays above

Clc1ccc(-c2ccccc2)cc1
not listed: [8] | [15] | [17]
inactive: all other assays above

COc1ncc(F)c2nc(S(=O)(=O)Nc3c(F)cccc3F)nn12
not listed: [9] | [19]
inactive: all other assays above

O=[N+]([O-])c1cc(Cl)c(Cl)cc1Cl
not listed: [11] | [15] | [16] | [18] | [19]
inactive: all other assays above

CC(C)CC(C)Nc1ccc(Nc2ccccc2)cc1 (centres undefined)
inactive: [3] | [4] | [5] | [6] | [8] | [10] | [11]
active: [1] 53.5 µM | [2] 23.9 µM | [7] 45 µM

CCC(Cl)CCl (centres undefined)
not listed: [18] | [19]
inactive: all other assays above

[O-][Cl+3]([O-])([O-])O
not listed: [9] | [12] | [19]
inactive: all other assays above

C=C(C)[C@H]1CN[C@H](C(=O)O)[C@H]1CC(=O)O
not listed: [9] | [10] | [19]
inactive: all other assays above

C/C=C/C=O
active: [2] 58.4 µM
not listed: [10] | [11] | [15] | [16] | [19]
inactive: all other assays above

O=C(O)[C@H](O)[C@@H](O)C(=O)O
not listed: [9] | [12] | [14] | [17] | [19]
inactive: all other assays above

CCOC(=O)CCl
not listed: [11] | [13] | [14] | [15] | [18] | [19]
inactive: all other assays above

Cc1ccc2cc3c(ccc4ccccc43)c3c2c1CC3
not listed: [9] | [10] | [11] | [18] | [19]
inactive: all other assays above

O=C1CN=C(c2ccccc2)c2cc(Cl)ccc2N1CC1CC1
not listed: [13] | [14] | [15] | [18] | [19]
inactive: all other assays above

O=C(N[C@H]1CN2CCC1CC2)c1ccc2c(c1)OCCO2
not listed: [9] | [13] | [19]
inactive: all other assays above

CC(C)C(Br)C(=O)NC(N)=O (centres undefined)
not listed: [9] | [10] | [11] | [15] | [18] | [19]
inactive: all other assays above

C[C@]12CC[C@H]3[C@@H](CCC4=CC(=O)CC[C@@]43C)[C@@H]1CC[C@@H]2O
not listed: [9] | [10] | [11] | [12] | [13] | [15] | [18] | [19]
inactive: all other assays above
